Assay results from PubChem BioAssay (Tox21).
Records with an inconclusive call do not appear. Entries that show only a call come without a potency. The source made the active and inactive calls. Unless noted, the call rests on the fitted dose curve; in most records, active means well fitted curve in the direction sought with a large enough effect in the repeat runs; inconclusive means weak or mixed curves; inactive means no such curve, though single readings can be large; an effect the other way counts as inactive or inconclusive.

Experiments:
[1] = qHTS assay for identifying genotoxic compounds that show differential cytotoxicity against isogenic chicken DT40 cell lines with known DNA damage response pathways - wild type cell line (AID 743012); further: nearly all actives have a fitted effect of over 60% in size; further: potency means the concentration at half of the fitted maximal effect
How it was run: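 Using parental DT40 (300 cells/well), compounds delivered in DMSO incubate 40 h at 37 C/5% CO2. CellTiter-Glo reagent then stands 30 min at room temperature, and luminescence gives cell viability.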

[2] = qHTS assay for identifying genotoxic compounds that show differential cytotoxicity against isogenic chicken DT40 cell lines with known DNA damage response pathways - Rev3 mutant cell line (AID 743014); further: nearly all actives have a fitted effect of over 55% in size; further: potency means the concentration at half of the fitted maximal effect
[3] = qHTS assay for identifying genotoxic compounds that show differential cytotoxicity against isogenic chicken DT40 cell lines with known DNA damage response pathways - Rad54/Ku70 mutant cell line (AID 743015); further: nearly all actives have a fitted effect of over 60% in size; further: potency means the concentration at half of the fitted maximal effect
[4] = qHTS assay to identify small molecule antagonists of the androgen receptor (AR) signaling pathway using the MDA cell line - cell viability counter screen (AID 743041; further: nearly all actives have a fitted effect of over 45% in size; further: potency means the concentration at half of the fitted maximal effect)
How it was run: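 Cells were plated at 3,000 per well and left 5 h. Compounds in DMSO were then pinned in, followed by R1881. After 16 h at 37C, CellTiter-Fluor fluorescence gave viability.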

[5] = target: Androgen receptor (Homo sapiens) (UniProt P10275); assay: qHTS assay to identify small molecule agonists of the androgen receptor (AR) signaling pathway using the MDA cell line (AID 743040; further: nearly all actives have a fitted effect of over 20% in size)
How it was run: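 Cells plated, 5 h at 37C/0% CO2; compound or DMSO pinned; 16 h at 37C; ONE-Glo added; luminescence measured after 30 min at room temperature. Reporter line: MDA-kb2 with MMTV-luciferase responsive to AR and GR.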

[6] = target: Androgen receptor (Homo sapiens) (UniProt P10275); assay: qHTS assay to identify small molecule antagonists of the androgen receptor (AR) signaling pathway using the MDA cell line (AID 743042; further: nearly all actives have a fitted effect of over 55% in size; further: potency means the concentration at half of the fitted maximal effect)
How it was run: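 Antagonist mode: compounds plus R1881 agonist added to MDA-kb2 AR-luc cells, incubated 16 h at 37C. Luciferase reporter luminescence quantified, with multiplexed CellTiter-Fluor readout for cell viability.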

[7] = qHTS assay to identify small molecule antagonists of the glucocorticoid receptor (GR) signaling pathway - cell viability counter screen (AID 720693); further: nearly all actives have a fitted effect of over 55% in size
[8] = qHTS assay to identify small molecule antagonists of the androgen receptor (AR) signaling pathway - cell viability counter screen (AID 743033; further: nearly all actives have a fitted effect of over 45% in size; further: potency means the concentration at half of the fitted maximal effect)
[9] = target: Androgen receptor (Homo sapiens) (UniProt P10275); assay: qHTS assay to identify small molecule antagonists of the androgen receptor (AR) signaling pathway (AID 743035; active means well fitted inhibition curve with a large enough effect in the signal ratio in the repeat runs, not every such curve was filed as active; the % refers to the signal ratio; further: potency means the concentration at half of the fitted maximal effect)
How it was run: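 Using qHTS, AR-UAS-bla GripTite HEK293 cells received compound, then R1881, and were cultured 16 h at 37C/5% CO2 before a 2 h room-temperature LiveBLAzer B/G FRET substrate step and fluorescence measurement.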

[10] = target: Androgen receptor (Homo sapiens) (UniProt P10275); assay: qHTS assay to identify small molecule agonists of the androgen receptor (AR) signaling pathway (AID 743036; active means well fitted activation curve with a large enough effect in the signal ratio in the repeat runs, with a control signal flat, not every such curve was filed as active; the % refers to the signal ratio; further: potency means the concentration at half of the fitted maximal effect)
How it was run: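 Following a 4 h settling period, AR-UAS-bla HEK293 cells were dosed with compounds for 16 h at 37C. A 2 h room-temperature incubation with LiveBLAzer B/G FRET substrate preceded the fluorescence measurement.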

Chain of Androgen receptor (Homo sapiens) (P10275 whole entry, looked up): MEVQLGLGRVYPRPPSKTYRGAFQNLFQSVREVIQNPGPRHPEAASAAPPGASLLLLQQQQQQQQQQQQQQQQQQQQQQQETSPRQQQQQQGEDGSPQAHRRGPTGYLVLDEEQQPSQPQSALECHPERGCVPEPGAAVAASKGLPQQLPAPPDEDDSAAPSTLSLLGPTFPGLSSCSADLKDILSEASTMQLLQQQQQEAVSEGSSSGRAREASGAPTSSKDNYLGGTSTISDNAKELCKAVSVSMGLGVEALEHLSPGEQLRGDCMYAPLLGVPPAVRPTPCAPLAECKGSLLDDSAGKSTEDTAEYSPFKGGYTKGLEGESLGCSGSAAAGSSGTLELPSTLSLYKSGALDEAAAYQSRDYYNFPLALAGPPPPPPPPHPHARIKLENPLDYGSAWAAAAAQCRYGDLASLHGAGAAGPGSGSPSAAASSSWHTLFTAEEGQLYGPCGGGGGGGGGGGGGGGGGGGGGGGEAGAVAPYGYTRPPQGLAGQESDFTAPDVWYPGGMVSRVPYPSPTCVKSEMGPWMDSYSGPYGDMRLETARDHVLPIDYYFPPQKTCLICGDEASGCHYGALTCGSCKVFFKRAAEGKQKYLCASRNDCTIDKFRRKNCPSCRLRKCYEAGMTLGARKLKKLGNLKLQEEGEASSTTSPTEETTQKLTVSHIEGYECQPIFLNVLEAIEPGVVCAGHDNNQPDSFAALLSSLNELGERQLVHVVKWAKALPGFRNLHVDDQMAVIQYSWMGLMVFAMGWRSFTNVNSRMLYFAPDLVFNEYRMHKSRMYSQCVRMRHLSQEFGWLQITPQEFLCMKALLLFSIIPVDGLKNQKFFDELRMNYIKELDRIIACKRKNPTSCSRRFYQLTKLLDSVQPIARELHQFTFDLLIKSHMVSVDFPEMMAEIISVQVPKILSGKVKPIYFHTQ

Structure (SMILES): CCCCCCCCCCCC[N+](C)(C)CC(=O)[O-]
- Potency [1]: 27.3 µM (active)
- Potency [2]: 27.3 µM (active)
- Potency [3]: 61.1 µM (active)
- Potency [4]: inactive

Structure (SMILES): CCC(Cc1ccccc1)(C(=O)c1ccc(N2CCOCC2)cc1)N(C)C (configuration not stated)
- Potency [1]: 7.7 µM (active)
- Potency [2]: 4.33 µM (active)
- Potency [3]: 9.69 µM (active)
- Potency [4]: inactive

Structure (SMILES): CNC(=S)NC
- Potency [1]: 61.1 µM (active)
- Potency [2]: 43.3 µM (active)
- Potency [3]: 61.1 µM (active)
- Potency [5]: inactive

Structure (SMILES): Nc1nc(Cl)nc2c1ncn2[C@@H]1O[C@H](CO)[C@@H](O)[C@@H]1F
- Potency [1]: 0.0019 µM (active)
- Potency [2]: 0.0019 µM (active)
- Potency [3]: 0.0024 µM (active)
- Potency [4]: inactive

Structure (SMILES): Cc1ccc(Nc2nccc(N(C)c3ccc4c(C)n(C)nc4c3)n2)cc1S(N)(=O)=O
- Potency [1]: 9.44 µM (active)
- Potency [2]: 11.9 µM (active)
- Potency [3]: 10.6 µM (active)
- Potency [5]: inactive
- Potency [6]: 11.9 µM (active)

Structure (SMILES): COCCOC
- Potency [7]: inactive
- Potency [8]: inactive
- Potency [4]: inactive

Structure (SMILES): CCOC(=N)CC(=O)OCC
- Potency [1]: inactive
- Potency [3]: inactive
- Potency [8]: inactive
- Potency [4]: inactive

Structure (SMILES): COc1cc2c(cc1OC)-c1cc(=Nc3c(C)cc(C)cc3C)n(C)c(=O)n1CC2
- Potency [1]: 2.66 µM (active)
- Potency [2]: 4.22 µM (active)
- Potency [3]: 6.68 µM (active)
- Potency [9]: 19 µM (active)
- Potency [5]: inactive
- Potency [6]: 29.8 µM (active)

Structure (SMILES): CCC(C(=O)OCCOCCN(CC)CC)c1ccccc1 (configuration not stated)
- Potency [7]: inactive
- Potency [3]: 21.1 µM (active)
- Potency [8]: inactive
- Potency [4]: inactive

Structure (SMILES): ON(Cc1ccccc1)Cc1ccccc1
- Potency [1]: inactive
- Potency [3]: inactive
- Potency [8]: inactive
- Potency [9]: inactive
- Potency [10]: inactive
- Potency [4]: inactive
- Potency [6]: inactive

Structure (SMILES): CN(C)CCOC1=Cc2ccccc2Sc2ccc(Cl)cc21
- Potency [1]: 5.31 µM (active)
- Potency [3]: 5.96 µM (active)

Structure (SMILES): CC(C)(O)c1ccccc1CC[C@@H](SCC1(CC(=O)O)CC1)c1cccc(/C=C/c2ccc3ccc(Cl)cc3n2)c1
- Potency [1]: inactive
- Potency [2]: inactive
- Potency [3]: inactive
- Potency [8]: inactive
- Potency [9]: inactive
- Potency [4]: inactive
- Potency [6]: inactive

Structure (SMILES): CC[C@@H]([C@H](C)O)n1ncn(-c2ccc(N3CCN(c4ccc(OC[C@@H]5CO[C@@](Cn6cncn6)(c6ccc(F)cc6F)C5)cc4)CC3)cc2)c1=O
- Potency [1]: 1.19 µM (active)
- Potency [2]: 1.88 µM (active)
- Potency [3]: 1.68 µM (active)
- Potency [8]: inactive
- Potency [4]: inactive

Structure (SMILES): CCC(=O)Oc1ccc(/C(CC)=C(\CC)c2ccc(OC(=O)CC)cc2)cc1
- Potency [1]: 48.6 µM (active)
- Potency [2]: 54.5 µM (active)
- Potency [3]: 48.6 µM (active)
- Potency [8]: inactive
- Potency [4]: inactive

Structure (SMILES): Cc1ccc(S(=O)(=O)NC2CCCCC2)cc1
- Potency [7]: inactive
- Potency [8]: inactive
- Potency [4]: inactive

Structure (SMILES): CCCCN(CCCC)C(=S)SSC(=S)N(CCCC)CCCC
- Potency [2]: inactive
- Potency [3]: inactive
- Potency [4]: inactive

Structure (SMILES): COC(=O)Nc1nc2ccc(C(=O)c3cccs3)cc2[nH]1
- Potency [1]: 0.15 µM (active)
- Potency [2]: 0.211 µM (active)
- Potency [3]: 0.237 µM (active)
- Potency [4]: inactive

Structure (SMILES): O=C(O)C(Cc1cc(I)c(O)c(I)c1)c1ccccc1 (configuration not stated)
- Potency [1]: inactive
- Potency [2]: inactive
- Potency [3]: inactive
- Potency [8]: inactive
- Potency [4]: inactive

Structure (SMILES): CC[C@H](NC(=O)c1cc(F)ccc1NS(=O)(=O)c1cccc2cccnc12)c1ccccc1
- Potency [7]: inactive
- Potency [3]: 64.9 µM (active)
- Potency [8]: inactive
- Potency [4]: inactive

Structure (SMILES): NC(=O)Nc1ccc(Cl)cc1
- Potency [7]: inactive
- Potency [3]: inactive
- Potency [8]: inactive
- Potency [4]: inactive

Structure (SMILES): CCCOC(=O)c1ccc(N)cc1
- Potency [1]: inactive
- Potency [3]: 23.7 µM (active)
- Potency [8]: inactive
- Potency [10]: inactive
- Potency [5]: inactive
- Potency [6]: inactive

Structure (SMILES): CC(CCO)CCc1ccccc1 (configuration not stated)
- Potency [7]: inactive
- Potency [3]: inactive
- Potency [8]: inactive
- Potency [4]: inactive

Structure (SMILES): Cc1cc2nc3ccc(=[N+](C)C)cc-3sc2cc1N
- Potency [1]: 0.596 µM (active)
- Potency [2]: 2.11 µM (active)
- Potency [3]: 0.596 µM (active)
- Potency [4]: 8.41 µM (active)
- Potency [6]: 4.22 µM (active)

Structure (SMILES): Nc1ccc(C(=O)OCCCOC(=O)c2ccc(N)cc2)cc1
- Potency [7]: inactive
- Potency [8]: inactive
- Potency [4]: inactive

Structure (SMILES): CCCCC/C(=C\c1ccccc1)CO
- Potency [7]: inactive
- Potency [4]: inactive

Structure (SMILES): CCCCCCCCCCCC[N+](C)(C)CCCS(=O)(=O)[O-]
- Potency [7]: inactive
- Potency [3]: 27.6 µM (active)
- Potency [4]: inactive

Structure (SMILES): O=C(OCCOCCO)c1ccccc1Nc1cccc(C(F)(F)F)c1
- Potency [7]: inactive
- Potency [8]: inactive
- Potency [4]: inactive

Structure (SMILES): Nc1ccc(S(=O)(=O)O)cc1
- Potency [7]: inactive
- Potency [3]: inactive
- Potency [8]: inactive
- Potency [4]: inactive

Structure (SMILES): N#C/C(=C1\SCC(c2ccccc2Cl)S1)n1ccnc1 (configuration not stated)
- Potency [7]: inactive
- Potency [3]: 29.8 µM (active)
- Potency [9]: inactive
- Potency [10]: inactive
- Potency [4]: inactive
- Potency [6]: inactive

Structure (SMILES): CCCOc1ccc(S(=O)(=O)N2CCN(CC)CC2)cc1-c1nc2c(CC)n(Cc3ccccn3)nc2c(=O)[nH]1
- Potency [7]: inactive
- Potency [8]: inactive
- Potency [4]: inactive

Structure (SMILES): CC(=O)OCC(=O)[C@H]1CC[C@H]2[C@@H]3CCC4=CC(=O)CC[C@]4(C)[C@H]3CC[C@]12C
- Potency [7]: inactive
- Potency [9]: inactive
- Potency [10]: 0.0301 µM (active)
- Potency [4]: inactive
- Potency [6]: inactive

Structure (SMILES): Cc1nccn1-c1ccc(Sc2cccc(C3(C(N)=O)CCOCC3)c2)cc1
- Potency [1]: 0.77 µM (active)
- Potency [2]: 1.54 µM (active)
- Potency [3]: 1.37 µM (active)
- Potency [8]: 4.9 µM (active)
- Potency [4]: 15.4 µM (active)

Structure (SMILES): CCC1(C)CC(=O)NC1=O (configuration not stated)
- Potency [1]: inactive
- Potency [3]: inactive
- Potency [8]: inactive
- Potency [4]: inactive

Structure (SMILES): CC1(C)O[C@@H]2C[C@H]3[C@@H]4CCC5=CC(=O)C=C[C@]5(C)[C@H]4[C@@H](O)C[C@]3(C)[C@]2(C(=O)CO)O1
- Potency [7]: inactive
- Potency [3]: inactive
- Potency [8]: inactive
- Potency [4]: inactive

Structure (SMILES): CC(C)C(OC(=O)c1ccccc1)C(C)(C)COC(=O)c1ccccc1 (configuration not stated)
- Potency [1]: 21.7 µM (active)
- Potency [3]: 24.3 µM (active)
- Potency [8]: inactive
- Potency [4]: inactive

Structure (SMILES): COCc1c(C(C)C)nc(C(C)C)c(/C=C/[C@@H](O)C[C@@H](O)CC(=O)O)c1-c1ccc(F)cc1
- Potency [1]: 0.075 µM (active)
- Potency [3]: 0.298 µM (active)
- Potency [4]: inactive
- Potency [6]: inactive
